Reference: the supplement of paper PMC6555819

System: VDR homodimer (NR concentration 270 nM)
Assay: PBM binding z-score (relative to random genomic background probes); higher = stronger binding; sequences stand for … in GC…GCGATTGACAGCGTAGAATGAAGG
Procedure, shortened: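 Binding z-scores take random background probes as their reference. They come from custom Agilent 4×180K protein-binding microarrays incubated 1 h with ligand-free nuclear receptor dimers, with antibodies against each partner (one per run) detecting binding. Scanned fluorescence was regression-normalized.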

Row | Sequence | PBM binding z-score
1 | TCTATTAGTTGAAGGGCAAACGACGAGTCCGTTT | 1.91
2 | ATCGAAAGGTCGAAGGTAAGTATACCCACCCGAA | 0.843
3 | ACTGGCAGGCCAAGGGTCACTCAAGATTAGTCCG | 1.11
4 | CCGACTGGGGCAAGGTTACCATAACGCACAGCCA | -0.0373
5 | ATCTCTAGGTAAAGATAGTACAGTGAATGCAAAT | 0.54
6 | ATCTGTAGGTAAAGATAGTTCAGTGAATGCAAAT | 0.568
7 | CCTAATTGGTCAGGAGGTCACACACCGGATATGA | 2.62
8 | CATGCTAGGTCAATGGTCAGCTAAAGCAGCTCGC | 0.0964
9 | ATATGTAGGTTAGCTGGGGTCATACAGACTAGGC | 4.09
10 | ATCTCTAGGTAAAGTTAAGTGAAAGATCGATAGA | 0.368
11 | ACTATTAGTTGACTTCGGGCAACCGATACGACGC | 0.371
12 | CCTTACGGGTCACTGACAAGTTATAGCATTTGGA | 0.93
13 | ACTAGCAGGCCAAGTTTGGGTCACCCAAACAAAG | 0.196
14 | CCGACTGGGGCAAAGGTTACCAGACTCAGTACGA | 0.000123
15 | GCTAGTTGGTCAGTAAAAGGTCACAAACCGGTCG | 1.71
16 | ATATGTAGGCTAGCTGGGGTCATTCAGACTAGGC | 3.63
17 | CATACAGGGTCAGCTAGGCCAGAGTCGGGACGGC | 1.31
18 | ATCTGTAGGTAACAAGTTCAGTGAAAGAGAGGAC | 2.46
19 | AGTCATAGTTCAGGACGAGGTAACGTAAAGCACG | 0.515
20 | TCATATAAGTAAATGCTAGGTGAAAGTCCGATCT | 0.559

Row | Sequence | PBM binding z-score
21 | TCATAAAGGTAAAGGTGAAAGTCGAACGATATGA | 0.0173
22 | TCTGCTAGGTCAACCATGGTCAGCTAATCTGCTA | -0.484
23 | TGAATTAGGTTATAAGATCAGGGAACGTTGCAAA | 0.321
24 | ATATCTAGGTTAAGGGTCATTCAGGTTGGTTCGC | 4.63
25 | TCTATTGGTTGAAGGGCAACCGACGAGTCCGTTT | 1.24
26 | ACTTACGCGTCAACGAGGTTATAGCACGCGTATA | 0.536
27 | ACTAGTTGGTCAGCTGACGTCACACACAATTCGG | -0.472
28 | CTCGAAAGGTCGTACTCAGGTGAGTATACCAAAC | 1.47
29 | TCGAGTAGGTTGGTCGGGGCATTCAGCCAACATA | 0.0879
30 | CCTACTGGGCCAAGGTCATTGTTCAGTCAAAGCA | 3.17
31 | CCTACTGGGCCATTTAGAGGTCATTGATCATATG | 3.36
32 | CTCGAAAGGTCGGTTCAGGTGAGTATACGGATAA | 2.34
33 | ATCTCTACGTAAAGTTCAGTGAAAGATCGATAGA | 2.27
34 | CGACAAAGTTCAAGGTAACGTAACAGAAAGCAGC | 3.11
35 | CAAACTAGATCACGAAAGGTCAAAGTCGAATGAC | 2.71
36 | CCTAACGGGTCAAGGTTATAGCACGGGTGGTACG | 1.37
37 | CCGACTGGGGCATACGGTTACCATAAGCCAGCCC | -0.653
38 | ATCTGTAGGTAAAGTTCAGTGAAAGATCGATAGA | 1.83
39 | ATCTCTAGGTAAAGTTCAGTTAAAGATCGATAGA | 2.04
40 | CGTCCAAGGTCAATACTAGGTCAGTGAAAGCATT | 2.44
